Assay results: PubChem BioAssay (NCI)
The panel holds about 83,000 compounds, 20% with a hit somewhere; the sample as a whole holds those more often.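 The endpoint reported here, percent growth, reads 100 for growth as untreated, 0 for no net growth and -100 for all cells dead.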 Values without a mark were called inactive. Calls of active or inactive are those of the source. Rule for the calls: active = growth percent below 10; inactive = the rest.

system: HL-60(TB) leukemia; assay: NCI-60 one-dose screen, 48 h (100 = growth as untreated, 0 = no growth, -100 = all killed); details: 10 µM unless noted

Row | Structure (SMILES) | growth
1 | Cc1cccc(-n2c(C)nc3ccc(NC(=O)NCCCl)cc3c2=O)c1 | 113%
2 | CCOC(=O)NNc1cccc(Cl)c1 | 110%
3 | CC1(C)C(=O)/C(=C\c2ccco2)C[C@]2(C)[C@H]3CC[C@@H]4[C@@H](C(=O)/C=C/c5ccco5)CC[C@@]4(C)[C@]3(C)CC[C@@H]12 | 81.6%
4 | O=c1[nH]cnc2c1C(c1ccc(Br)cc1)c1sc3c(F)cccc3c1O2 (centres undefined) | 99.4%
5 | O=C1CC[C@@H](C(=O)N[C@H]2CSSC[C@@H](C(=O)NCCc3ccccc3)NC(=O)[C@H](Cc3ccccc3)NC(=O)[C@@H]3CCCN3C(=O)[C@@H]3CCCN3C2=O)N1 | 76.3%
6 | NC1CCC(Nc2nc(NCc3cc(Cl)ccc3O)c3ncn(C4CCCC4)c3n2)CC1 (centres undefined) | -41.1% (active)
7 | COc1ccc(S(=O)(=O)N2CCN(c3cc4c(cc3F)c(=O)c(C(=O)O)cn4C3CC3)CC2)c(OC)c1 | 87.1%
8 | [2H]C([2H])([2H])Oc1cccc(/C=C/C(=O)/C=C(/C=C/c2cccc(OC([2H])([2H])[2H])c2OC([2H])([2H])[2H])OB(F)F)c1OC([2H])([2H])[2H] | 60%
9 | Cn1cc(-c2nnc(-c3cn(C)c4ncccc34)s2)c2ccccc21 | 27.8%
10 | O=[N+]([O-])c1cc([N+](=O)[O-])c(C(F)(F)F)cc1NN=C(c1ccc(O)cc1)c1ccc(O)cc1 | 103%
11 | Cc1ccc(OCC(=O)Nc2ccc(Oc3ccccc3)cc2)c([N+](=O)[O-])n1 | 69%
12 | CC1(C)OC(=O)C(c2ccsc2)C(=O)O1 | 112%
13 | Cn1nc(C(C)(C)C)cc1NC(=O)Cc1ccc(/C=C2\C(=O)Nc3ccccc32)cc1 | 48.2%
14 | Cc1nc(Nc2ccc(Cl)cc2)c2cnn(-c3ccccc3)c2n1 | 102%
15 | Cc1cc(C)c2c(NC(=O)Nc3ccc(Cl)c(Cl)c3)n[nH]c2n1 | 96.9%
16 | c1ccc2[nH]c(-c3ccc(-c4nccc5c4[nH]c4ccccc45)cc3)nc2c1 | -42.1% (active)
17 | Cc1cccc(/C=N/n2c(-c3ccc(Cl)cc3)nc3c(Br)cc(Br)cc3c2=O)c1 | 70.8%
18 | CC(/C=C1\SC(=S)N(CC(=O)NC(Cc2c[nH]c3ccccc23)C(=O)O)C1=O)=C\c1ccccc1 (centres undefined) | 100%
19 | COC(=O)[C@]12CC[C@@H](C)[C@H](C)[C@@H]1C1=CC[C@@H]3[C@@]4(C)C[C@@H](O)[C@H](O)[C@@](C)(CO)[C@@H]4[C@H](O)C[C@@]3(C)[C@]1(C)CC2 | -27.4% (active)
20 | O=C1N(C[P+](c2ccccc2)(c2ccccc2)c2ccccc2)CCCN1C[P+](c1ccccc1)(c1ccccc1)c1ccccc1 | 62.9%

Row | Structure (SMILES) | growth
21 | CCc1ccc(C2=C/C(=C/c3ccc(Cl)cc3)C(=O)N2CCc2ccc(S(N)(=O)=O)cc2)cc1 | -18.9% (active)
22 | O=C1/C(=C/c2ccc3c(c2)OCO3)SC(=S)N1CCc1ccc(O)cc1 | 90.9%
23 | O=C(O)c1ccc2c3ccc(C(=O)O)c4c(C(=O)O)ccc(c5ccc(C(=O)O)c1c25)c43 | 111%
24 | O=C(/C=C/c1cccc(O)c1)c1ccccc1O | 66%
25 | O=S(=O)(Cc1ccc(Cl)cc1Cl)c1ccc(Cl)cc1 | 10.5%
26 | COc1cccc2c1c1nc3cc(C)c(C)cc3nc1n2CCN(C)C | 15.3%
27 | CC(=O)C[n+]1ccc(C)cc1Sc1ccccc1C | 109%
28 | O=C(N/N=C/[C@@H](O)[C@H](O)[C@H](O)CO)c1ccc(NC(=O)c2cccnc2)cc1 | 99.4%
29 | NC(=O)c1cc(I)ccc1NC(=O)COc1ccc(Cl)cc1Cl | 76.9%
30 | Clc1cccc(Nc2nc(Nc3cnc4ccccc4c3)c3[nH]cnc3n2)c1 | 121%
31 | C/C(=N\NC(=O)C(C)SC(C)C(=O)N/N=C(\C)c1cccnc1)c1cccnc1 (centres undefined) | 77.1%
32 | COc1c(B(O)O)cc(C)cc1-c1nc2ccc3[nH]ncc3c2c2c1CCCC2 | 13.3%
33 | COc1ccc(/C=C/C(=O)c2ccc(NC(=O)CN3CCN(c4cc5c(cc4F)c(=O)c(C(=O)O)cn5C4CC4)CC3)cc2)cc1 | 123%
34 | Oc1ccc(/C=N/Nc2nc3ccccc3s2)c(O)c1 | 0.859% (active)
35 | C=C1N(C)c2ccc(Cl)cc2C1(C)C | 6.42% (active)
36 | CN(C)CCS(=O)(=O)Nc1cc(-c2ccc3ncnc(Nc4ccc(F)c(Cl)c4)c3c2)cnc1Cl | -15% (active)
37 | CCCCCCCCCc1cc[n+](CC(=O)c2ccc([N+](=O)[O-])cc2)cc1 | -40.4% (active)
38 | CCN(CC)CCC(CNc1c(C)cnc2cc(Cl)ccc12)c1ccc(Cl)c(Cl)c1 (centres undefined) | 51.5%
39 | Cc1cc(O)c2c(c1)C1OC(=O)CCCCCN1C1=C2C(=O)c2cccc(OC3CC(O)C(O)C(C)O3)c2C1=O (centres undefined) | 79.2%
